# Measurements published in PubChem BioAssay (EPA / NIEHS).
# Where “and” joins values, the source holds several entries; their conditions need not be identical. Identical values can stand only once. Results filed as inconclusive are left out. Calls of active or inactive are those of the source. How the source made its calls: active means hit-call score of the fitted dose curve at least 0.9, where 1 is the maximum; inconclusive means response in the unintended direction; inactive means score below 0.9.
# Tests used:
# [1] = biological target: chimpanzee Androgen Receptor (AR), AR (gene 747460) (UniProt O97775); assay: NVS_NR_cAR: NovaScreen (NVS) Nuclear Receptor Binding Assay for chimpanzee Androgen Receptor (AR) (AID 2283346);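 further: radioligand displacement from AR measured by scintillation counting in a cell-free assay; a loss of bound radioligand signal versus DMSO counts as binding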
# chimpanzee Androgen Receptor (AR), AR (gene 747460), sequence (O97775 whole entry, looked up): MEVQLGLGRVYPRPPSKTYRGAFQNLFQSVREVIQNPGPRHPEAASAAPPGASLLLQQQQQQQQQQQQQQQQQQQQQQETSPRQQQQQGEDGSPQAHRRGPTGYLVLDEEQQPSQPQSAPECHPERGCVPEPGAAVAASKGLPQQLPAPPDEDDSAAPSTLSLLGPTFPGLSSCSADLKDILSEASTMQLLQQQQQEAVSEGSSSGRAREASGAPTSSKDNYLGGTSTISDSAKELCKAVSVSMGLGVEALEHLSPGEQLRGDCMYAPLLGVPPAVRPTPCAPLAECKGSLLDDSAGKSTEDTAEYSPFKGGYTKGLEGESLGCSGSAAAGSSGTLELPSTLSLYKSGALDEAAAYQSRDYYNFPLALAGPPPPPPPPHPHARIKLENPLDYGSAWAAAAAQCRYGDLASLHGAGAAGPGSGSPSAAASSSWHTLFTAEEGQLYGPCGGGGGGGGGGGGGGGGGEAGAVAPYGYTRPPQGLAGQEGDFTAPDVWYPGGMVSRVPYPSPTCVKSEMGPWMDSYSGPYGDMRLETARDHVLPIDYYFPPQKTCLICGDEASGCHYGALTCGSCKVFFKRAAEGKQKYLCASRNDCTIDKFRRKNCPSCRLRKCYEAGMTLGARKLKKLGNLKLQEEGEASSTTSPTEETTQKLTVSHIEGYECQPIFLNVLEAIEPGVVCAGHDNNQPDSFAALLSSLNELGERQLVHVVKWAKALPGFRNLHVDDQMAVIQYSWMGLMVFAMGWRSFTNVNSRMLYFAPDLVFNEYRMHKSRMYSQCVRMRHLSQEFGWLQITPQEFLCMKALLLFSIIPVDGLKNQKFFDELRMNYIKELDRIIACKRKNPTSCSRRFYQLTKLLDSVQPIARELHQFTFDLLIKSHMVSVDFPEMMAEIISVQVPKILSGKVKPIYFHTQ
# How it was run: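 Radioligand binding to chimpanzee AR expressed in Sf9/Sf21 cells, cell-free, measured 72 h after dosing by lysate-based scintillation counting. Loss of signal vs DMSO; initial duplicate screen at 25 uM, actives retested in concentration series.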
# [2] = biological target: Estrogen receptor (Homo sapiens) (UniProt P03372); assay: NVS_NR_hER: NovaScreen (NVS) Nuclear Receptor Binding Assay for human Estrogen Receptor (ER) (AID 2283348)
# Estrogen receptor (Homo sapiens), sequence (P03372 whole entry, looked up, the tested form may be a part): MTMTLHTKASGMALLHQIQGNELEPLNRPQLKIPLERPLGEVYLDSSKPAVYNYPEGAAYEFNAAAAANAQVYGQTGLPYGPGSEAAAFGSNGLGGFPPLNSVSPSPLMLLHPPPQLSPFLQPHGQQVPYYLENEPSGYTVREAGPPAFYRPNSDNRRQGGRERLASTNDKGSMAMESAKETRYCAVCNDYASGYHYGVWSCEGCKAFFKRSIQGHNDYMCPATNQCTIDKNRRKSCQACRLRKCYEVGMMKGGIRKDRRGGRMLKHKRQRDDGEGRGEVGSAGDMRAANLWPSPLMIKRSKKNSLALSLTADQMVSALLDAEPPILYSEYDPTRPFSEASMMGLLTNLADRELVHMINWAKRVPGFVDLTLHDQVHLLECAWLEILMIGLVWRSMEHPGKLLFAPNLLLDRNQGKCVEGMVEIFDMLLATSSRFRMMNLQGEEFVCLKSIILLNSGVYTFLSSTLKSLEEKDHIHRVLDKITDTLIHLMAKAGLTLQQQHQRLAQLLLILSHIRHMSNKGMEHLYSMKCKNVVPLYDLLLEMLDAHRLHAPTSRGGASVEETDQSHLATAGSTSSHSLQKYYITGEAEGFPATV
# How it was run: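 MCF7-derived receptor extract, radiolabelled ligand, competitive displacement. Read: scintillation counts at 18 h. DMSO = negative control/baseline. Primary 25 uM duplicate; follow-up concentration–response.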
# [3] = biological target: Estrogen receptor (Homo sapiens) (UniProt P03372); assay: OT_ER_ERaERa_1440: Odyssey Thera (OT) 24-hour HEK293T Protein-Complementation Assay for Estrogen Receptor-alpha/-alpha Homodimer (AID 2283349);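 further: hits raise fluorescence above DMSO for agonists and antagonists alike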
# How it was run: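 Cells (HEK293T) carrying the fragment-tagged ERα LBD (aa 310-547) pair are treated with chemical for 24 hours. Nuclear and/or cytoplasmic fluorescence is then quantified on a laser scanning cytometer. Activity is scored as signal gain against DMSO.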
# [4] = biological target: Estrogen receptor (Homo sapiens) (UniProt P03372); assay: OT_ER_ERaERa_0480: Odyssey Thera (OT) 8-hour HEK293T Protein-Complementation Assay for Estrogen Receptor-alpha/-alpha Homodimer (AID 2283351);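 further: rise in fluorescence from reassembled reporter fragments on ERα LBD homodimer in nucleus or whole cell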
# How it was run: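 Cells were treated for 8 hours, then imaged on a laser scanning plate cytometer. Complementation of reporter fragments fused to the human ERα ligand-binding domain (residues 310-547) in HEK293T gave fluorescence, and gain of signal over vehicle was fitted.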
# [5] = biological target: Estrogen receptor (Homo sapiens) + Estrogen receptor beta (Homo sapiens) (UniProt P03372+Q92731); assay: OT_ER_ERaERb_0480: Odyssey Thera (OT) 8-hour HEK293T Protein-Complementation Assay for Estrogen Receptor-alpha/-beta Heterodimer (AID 2283352)
# Estrogen receptor (Homo sapiens) + Estrogen receptor beta (Homo sapiens), sequence (P03372 whole entry, looked up, the tested form may be a part): as above
# Estrogen receptor (Homo sapiens) + Estrogen receptor beta (Homo sapiens), sequence (Q92731 whole entry, looked up, the tested form may be a part): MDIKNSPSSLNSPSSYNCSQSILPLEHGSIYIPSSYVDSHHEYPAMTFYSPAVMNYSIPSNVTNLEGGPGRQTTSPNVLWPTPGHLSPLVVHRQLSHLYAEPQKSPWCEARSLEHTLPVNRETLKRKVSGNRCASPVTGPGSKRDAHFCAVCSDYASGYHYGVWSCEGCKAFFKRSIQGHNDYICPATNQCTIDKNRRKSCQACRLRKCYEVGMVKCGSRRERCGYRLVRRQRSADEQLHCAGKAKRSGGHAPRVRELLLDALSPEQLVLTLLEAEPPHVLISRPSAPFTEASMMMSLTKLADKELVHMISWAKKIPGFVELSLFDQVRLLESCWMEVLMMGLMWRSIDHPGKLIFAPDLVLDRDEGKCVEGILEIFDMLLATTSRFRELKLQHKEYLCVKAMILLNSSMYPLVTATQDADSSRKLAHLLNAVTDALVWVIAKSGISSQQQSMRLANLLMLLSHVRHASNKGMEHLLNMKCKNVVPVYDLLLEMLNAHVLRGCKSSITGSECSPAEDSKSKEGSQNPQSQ
# How it was run: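 HEK293T protein-fragment complementation assay of ER-alpha/ER-beta LBD heterodimerisation, read 8 h after dosing. Mean nuclear/cytoplasmic fluorescence intensity measured by laser scanning cytometry; gain of signal fitted relative to DMSO.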
# [6] = biological target: Androgen Receptor/SRC-1 Co-activator, AR (gene 367) (UniProt P10275); assay: OT_AR_ARSRC1_0960: Odyssey Thera (OT) 16-hour HEK293T Protein-Complementation Assay for Androgen Receptor/SRC-1 Co-activator (AID 2283353);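 further: actives raise the signal above DMSO so potency reflects increased AR and SRC-1 complex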
# Androgen Receptor/SRC-1 Co-activator, AR (gene 367), sequence (P10275 whole entry, looked up, the tested form may be a part): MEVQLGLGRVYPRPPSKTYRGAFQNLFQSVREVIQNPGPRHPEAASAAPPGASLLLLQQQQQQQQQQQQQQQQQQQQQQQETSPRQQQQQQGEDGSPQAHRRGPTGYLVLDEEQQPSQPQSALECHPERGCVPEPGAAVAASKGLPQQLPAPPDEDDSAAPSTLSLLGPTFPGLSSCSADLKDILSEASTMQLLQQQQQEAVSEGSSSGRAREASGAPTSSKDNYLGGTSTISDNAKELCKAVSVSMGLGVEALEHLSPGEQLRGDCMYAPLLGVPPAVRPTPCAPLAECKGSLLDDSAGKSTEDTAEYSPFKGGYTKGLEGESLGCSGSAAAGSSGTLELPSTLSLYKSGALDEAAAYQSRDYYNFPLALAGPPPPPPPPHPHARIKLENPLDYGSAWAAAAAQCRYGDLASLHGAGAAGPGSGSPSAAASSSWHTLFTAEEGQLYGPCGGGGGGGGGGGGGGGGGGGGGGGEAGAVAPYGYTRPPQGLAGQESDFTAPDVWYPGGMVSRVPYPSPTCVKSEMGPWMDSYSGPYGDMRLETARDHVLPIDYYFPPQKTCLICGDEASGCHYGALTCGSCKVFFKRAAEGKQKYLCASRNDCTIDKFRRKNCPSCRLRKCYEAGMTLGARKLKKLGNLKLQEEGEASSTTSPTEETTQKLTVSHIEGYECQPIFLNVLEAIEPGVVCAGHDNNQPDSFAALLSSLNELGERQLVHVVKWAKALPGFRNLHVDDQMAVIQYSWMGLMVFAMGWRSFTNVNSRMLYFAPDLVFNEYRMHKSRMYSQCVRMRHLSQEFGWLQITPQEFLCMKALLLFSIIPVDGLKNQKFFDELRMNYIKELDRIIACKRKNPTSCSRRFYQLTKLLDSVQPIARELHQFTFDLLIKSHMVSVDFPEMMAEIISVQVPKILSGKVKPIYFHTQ
# How it was run: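 Stable HEK293T line carries AR and SRC-1 each linked to a Venus fragment; chemicals are applied for 16 h, cells imaged at two wavelengths, and the 488 nm nucleus/cytoplasm ratio is taken as the signal, rising relative to DMSO.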
# [7] = system: guinea pig Histamine Receptor (H2), gene 100729734; assay: NVS_GPCR_gH2: NovaScreen (NVS) G Protein-Coupled Receptor Assay for guinea pig Histamine Receptor (H2) (AID 2283342)
# How it was run: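 Guinea pig striatal membrane preparation with specific radioligand; bound counts measured by filtration and scintillation 1 h post-dosing, DMSO as baseline. Chemicals passing a 25 uM duplicate screen were titrated to a 50 uM maximum.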
# NCBI gene 100848466 = assay: NVS_NR_bPR: NovaScreen (NVS) Nuclear Receptor Binding Assay for bovine Progextron Receptor (PR) (AID 2283343);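 further: actives lower bound radioligand signal below DMSO meaning displacement of the label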
# How it was run: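 Scintillation counts of bound radioligand were read 18 hours after chemical addition to membranes extracted from bovine uterus. Displacement was scored as loss of signal relative to DMSO controls. Screening began at 25 uM in duplicate.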
# [8] = biological target: Bile acid receptor (Homo sapiens) (UniProt Q96RI1); assay: NVS_NR_hFXR_Agonist: NovaScreen (NVS) Nuclear Receptor Binding Assay for human Farnesoid X Receptor Agonism (FXR) (AID 2283347)
# Bile acid receptor (Homo sapiens), sequence (Q96RI1 whole entry, looked up): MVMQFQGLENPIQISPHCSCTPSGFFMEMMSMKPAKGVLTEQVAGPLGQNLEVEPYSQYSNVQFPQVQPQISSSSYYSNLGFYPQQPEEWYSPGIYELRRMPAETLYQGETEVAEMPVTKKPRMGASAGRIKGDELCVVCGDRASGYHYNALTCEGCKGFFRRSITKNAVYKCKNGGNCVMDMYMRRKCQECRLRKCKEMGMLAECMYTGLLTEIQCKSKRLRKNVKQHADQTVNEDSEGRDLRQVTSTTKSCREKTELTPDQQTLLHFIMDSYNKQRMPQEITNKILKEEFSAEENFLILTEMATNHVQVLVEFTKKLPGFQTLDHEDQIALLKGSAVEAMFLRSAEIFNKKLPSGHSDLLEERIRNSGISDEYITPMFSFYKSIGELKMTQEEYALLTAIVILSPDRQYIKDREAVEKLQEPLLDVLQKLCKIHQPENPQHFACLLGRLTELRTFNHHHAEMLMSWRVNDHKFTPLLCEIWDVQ
# Description: NVS_NR_hFXR_Agonist is a biochemical, single-readout assay that uses extracted gene-proteins in a cell-free assay. Measurements were taken 1 hour after chemical dosing in a 384-well plate.NVS_NR_hFXR_Agonist is one of one assay component(s) measured or calculated from the NVS_NR_hFXR_Agonist assay. It is designed to make measurements of fluorescent resonance energy transfer, a form of binding reporter, as detected with fluorescent resonance energy transfer signals by Time-Resolved Fluorescence Resonance Energy Transfer (TR-FRET) technology.Data from the assay component NVS_NR_hFXR_Agonist was analyzed into 1 assay endpoint. This assay endpoint, NVS_NR_hFXR_Agonist, was analyzed in the positive analysis fitting direction relative to DMSO as the negative control and baseline of activity. Using a type of binding reporter, gain-of-signal activity can be used to understand changes in the binding as they relate to the gene NR1H4. Furthermore, this assay endpoint can be referred to as a primary readout, because the performed assay has only produced 1 assay endpoint. To generalize the intended target to other relatable targets, this assay endpoint is annotated to the nuclear receptor intended target family, where the subfamily is non-steroidal.
# Binding assays used specific radioligands (tritiated, iodinated) with non-radioactive competitive displacement ligands in agonist or antagonist protocols (as indicated) and various reference compounds and inhibitors to titrate specific binding to receptors and transporters. Most enzyme assays (CYPs, kinases, phosphatases, proteases, HDACs) used recombinant protein and specific substrates (fluorescence mostly, some colorimetric and radioactive) and inhibitors, followed by a biochemical separation of substrate and product. All assays for the biochemical HTS were initially run in duplicate at a single concentration (10 uM for CYP450 assays and 25 uM for all others). […] Each assay was run with positive and negative controls, and concurrent controls on every plate. […]
# [9] = biological target: Bile acid receptor (Homo sapiens) (UniProt Q96RI1); assay: NVS_NR_hFXR_Antagonist: NovaScreen (NVS) Nuclear Receptor Binding Assay for human Farnesoid X Receptor Antagonism (FXR) (AID 2283350)
# How it was run: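 Antagonist-format time-resolved FRET binding assay with extracted human receptor protein, read 1 hour after compound addition. Compounds first screened at 25 uM in duplicate, then actives tested in concentration series, with loss of signal relative to DMSO.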
smiles,measurement,setting,value
CCOC(=O)C(O)(c1ccc(Cl)cc1)c1ccc(Cl)cc1,AC50,[1],6.34 µM (active)
same,outcome,[2],inactive
same,outcome,[3],inactive
same,outcome,[4],inactive
same,outcome,[5],inactive
same,AC50,[6],37 µM (active)
C[C@]12CCC(=O)C=C1CC[C@@H]1[C@@H]2CC[C@@]2(C)[C@H]1CC[C@]2(C)O,outcome,[7],inactive
same,AC50,NCBI gene 100848466,0.149 µM (active)
same,AC50,[1],2.09 nM (active) and 6.55 nM (active)
same,outcome,[8],inactive
same,AC50,[2],6.34 µM (active) and 6.28 µM (active) and 6.19 µM (active)
same,outcome,[3],inactive
same,outcome,[4],inactive
Cc1cccc([N+](=O)[O-])c1,outcome,[2],inactive
same,outcome,[3],inactive
same,outcome,[4],inactive
CCCCCCCCCc1ccc(O)cc1,outcome,[2],inactive
same,AC50,[3],54.3 µM (active) and 28.9 µM (active) and 39.6 µM (active)
same,AC50,[4],55.2 µM (active) and 30 µM (active) and 24 µM (active)
same,AC50,[5],17.6 µM (active) and 14.6 µM (active) and 19.5 µM (active)
Oc1ccc(Cl)cc1Cl,outcome,[2],inactive
same,outcome,[3],inactive
same,outcome,[4],inactive
same,AC50,[5],66.5 µM (active)
c1cc2ccc3cccc4ccc(c1)c2c34,outcome,[3],inactive
same,outcome,[9],inactive
same,outcome,[4],inactive
same,outcome,[6],inactive
COS(=O)(=O)OC,outcome,[3],inactive
same,outcome,[4],inactive
CC(C)C(=O)OCC(C)(C)C(OC(=O)C(C)C)C(C)C (stereo not drawn),outcome,[3],inactive
same,outcome,[5],inactive
CCNc1nc(NC(C)C)nc(SC)n1,outcome,[6],inactive
O=C(NC(=O)c1cc(F)c(F)cc1Cl)Nc1cc(F)ccc1N1CCC(C(=O)O)CC1,outcome,[3],inactive
same,outcome,[4],inactive
O=S(=O)(O)C(F)(F)C(F)(F)C(F)(F)C(F)(F)F,outcome,[3],inactive
CN(C)c1nc(=O)n(C2CCCCC2)c(=O)n1C,outcome,[3],inactive
same,outcome,[4],inactive
CC1=C2C[C@H]3[C@@H](CC=C4C[C@@H](O)CC[C@@]43C)[C@@H]2CC[C@]12O[C@@H]1C[C@H](C)CN[C@H]1[C@H]2C,outcome,[3],inactive
same,outcome,[4],inactive
same,outcome,[6],inactive
CCOP(=S)(OCC)SCSC(C)(C)C,outcome,[3],inactive
same,outcome,[4],inactive
O=C(N[C@H]1CN2CCC1CC2)c1cc2ccoc2cn1,outcome,[3],inactive
same,outcome,[4],inactive
same,outcome,[5],inactive
same,outcome,[6],inactive
Nn1cnnc1,outcome,[2],inactive
same,outcome,[3],inactive
same,outcome,[4],inactive
same,outcome,[5],inactive
Cc1ccccc1O,outcome,[3],inactive
same,outcome,[4],inactive
same,outcome,[5],inactive
CCCCCCOC(=O)c1ccccc1C(=O)OCCCCCC,outcome,[3],inactive
same,outcome,[4],inactive
Clc1ccc(C(Cl)(Cl)Cl)cc1,outcome,[3],inactive
same,outcome,[9],inactive
same,outcome,[4],inactive
CCC(C)c1cc([N+](=O)[O-])cc([N+](=O)[O-])c1O (stereo not drawn),outcome,[3],inactive
same,outcome,[4],inactive
same,outcome,[5],inactive
Cc1ccccc1[N+](=O)[O-],outcome,[3],inactive
same,outcome,[4],inactive
Cc1ccccc1CO[C@@H]1C[C@@]2(C(C)C)CC[C@]1(C)O2,AC50,[6],79.7 µM (active)
NS(=O)(=O)C(F)(F)C(F)(F)C(F)(F)C(F)(F)C(F)(F)C(F)(F)C(F)(F)C(F)(F)F,outcome,[3],inactive
same,AC50,[4],76 µM (active)
same,AC50,[5],72.1 µM (active)
same,AC50,[6],68.4 µM (active)
C=CC(=O)NCNC(=O)C=C,outcome,[2],inactive
same,outcome,[3],inactive
same,outcome,[4],inactive
same,outcome,[5],inactive
same,outcome,[6],inactive
Cc1cccc(C)c1N,outcome,[3],inactive
same,outcome,[4],inactive
same,outcome,[5],inactive
CCCCCCCCOC(=O)c1ccccc1C(=O)OCCCCCCCC,outcome,[3],inactive
same,outcome,[4],inactive
same,outcome,[5],inactive
same,outcome,[6],inactive
Sc1ccccc1,outcome,[3],inactive
same,outcome,[4],inactive
CCSC(=O)N(CC)C1CCCCC1,outcome,[3],inactive
same,outcome,[4],inactive
c1ccc(-c2ccccc2)cc1,outcome,[2],inactive
same,outcome,[3],inactive
same,outcome,[4],inactive
same,outcome,[5],inactive
same,outcome,[6],inactive
CN(C)CCO,outcome,[3],inactive
same,outcome,[4],inactive
same,outcome,[5],inactive
ClC1=C(Cl)[C@]2(Cl)[C@@H]3[C@@H](Cl)[C@H]4O[C@H]4[C@@H]3C1(Cl)C2(Cl)Cl,outcome,[2],inactive
same,outcome,[3],inactive
same,outcome,[4],inactive
same,outcome,[5],inactive
OCC(O)CO,outcome,[3],inactive
same,outcome,[4],inactive
same,outcome,[5],inactive
CC#Cc1cc(C)nc(Nc2ccccc2)n1,outcome,[3],inactive
same,outcome,[4],inactive
same,outcome,[5],inactive
C1CC2OC2CC1C1CO1 (stereo not drawn),outcome,[3],inactive
same,outcome,[4],inactive
same,outcome,[5],inactive
O=C(NC(=O)c1c(F)cccc1F)Nc1cc(Cl)c(OC(F)(F)C(F)F)c(Cl)c1,outcome,[3],inactive
same,outcome,[4],inactive
same,outcome,[5],inactive
same,outcome,[6],inactive
C=CC(N)=O,outcome,[3],inactive
same,outcome,[4],inactive
Clc1ccc(Cl)cc1,outcome,[3],inactive
same,outcome,[4],inactive
same,outcome,[5],inactive
Cc1cc2c3c(c1)C(c1ccccc1)=N[C@@H](NC(=O)c1ccncc1)C(=O)N3CC2,outcome,[3],inactive
same,outcome,[9],inactive
same,outcome,[5],inactive
